DAX1 inh-1: inhibitors of human orphan nuclear receptor DAX1 (NR0B1) | inhibition, % at 6.75 µM | HEK293 Gal4-DAX1 luciferase reporter, luminescence | actives 0.99% (n = 340,000) | P51843;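 active = inhibition above the mean over all tested compounds plus 3 SD, cut at about 4.2% in these data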;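 also: 0% = DAX1-transfected cells with DMSO and 100% = empty-vector control cells with DMSO; inhibition shows as a rise in luminescence from relieved DAX1 repression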
Target sequence (P51843 207-470 limits assumed): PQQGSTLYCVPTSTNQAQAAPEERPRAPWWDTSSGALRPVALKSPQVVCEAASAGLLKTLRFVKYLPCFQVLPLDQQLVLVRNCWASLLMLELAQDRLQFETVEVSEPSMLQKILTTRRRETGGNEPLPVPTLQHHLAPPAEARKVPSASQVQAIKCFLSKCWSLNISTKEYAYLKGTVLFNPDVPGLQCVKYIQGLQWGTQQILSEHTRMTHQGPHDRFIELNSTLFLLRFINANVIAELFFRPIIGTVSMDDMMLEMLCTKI
hgDAF-12 ag: activates the H. glycines DAF-12 receptor ligand-binding domain; activation, % at 6.8 µM; HEK293 GAL4-hgDAF12 UAS-luciferase reporter, agonist luminescence; normalized to butyrate control; actives 1.8% (n = 370,000);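 active = activation above a cutoff set at the mean of all screened compounds plus 3 SD, cut at about 10% in these data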;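 also: 0% = DMSO wells and 100% = sodium butyrate wells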
hcDAF12 agonist: H. contortus DAF-12 activation, primary screen | HEK293 hcDAF-12 lit1-tk-luc reporter, luminescence; 0% DMSO, 100% Δ7-dafachronic acid | activation, % at 6.8 µM | actives 1.4% (n = 370,000) | AID 652067;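 active = activation above the mean of all tested compounds plus 3 SD, cut at about 5.5% in these data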;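 also: 100% = response to 3 µM Δ7-dafachronic acid high control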
SMARCA2 act: SMARCA2 function activation, primary screen; MG213 cells, MMTV-luciferase reporter, dexamethasone, overnight; activation, % at 9.1 µM; actives 1% (n = 370,000); in the data active = activation above about 7.8%;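 also: 0% = vehicle wells and 100% = reference activator wells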
ssDAF-12 act: activators of S. stercoralis DAF-12 nuclear receptor | AID 652126 | HEK293 ssDAF-12/GRIP1 lit1-tk-luc reporter, luminescence; % of 3 µM dafachronic acid response | actives 1% (n = 370,000) | activation, % at 6.8 µM;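 active = activation above the mean over all tested compounds plus 3 SD, cut at about 0.9% in these data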;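 also: 0% = DMSO-only wells and 100% = 3 µM delta7-dafachronic acid wells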
DAX1 inh-2: inhibitors of DAX1 repression of SF-1 activated StAR promoter | HEK293T StAR-luciferase reporter, SF-1/DAX-1 repression relief | inhibition, % at 6.8 µM | actives 1.1% (n = 370,000) | AID 652010;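 active = inhibition above the mean over all tested compounds plus 3 SD, cut at about 3.6% in these data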;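 also: 0% = DAX-1 cells with DMSO and 100% = cells lacking DAX-1 with DMSO; higher inhibition means more luminescence from relief of DAX-1 repression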
DAX1 inh confirm: confirmation of human DAX1 (NR0B1) inhibitors. actives 87% (n = 2,400). shares compounds with DAX1 inh-2. inhibition, % at 6.8 µM. HEK293T StAR-promoter luciferase reporter, SF-1/DAX-1 repression;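 active = inhibition above the average of every tested compound plus 3 SD, cut at about 3.8% in these data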;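 also: 0% = DAX-1 cells with DMSO and 100% = no DAX-1 control cells with DMSO; active compounds raise luminescence by relieving repression of the StAR reporter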
Target sequence (P51843 whole entry, looked up): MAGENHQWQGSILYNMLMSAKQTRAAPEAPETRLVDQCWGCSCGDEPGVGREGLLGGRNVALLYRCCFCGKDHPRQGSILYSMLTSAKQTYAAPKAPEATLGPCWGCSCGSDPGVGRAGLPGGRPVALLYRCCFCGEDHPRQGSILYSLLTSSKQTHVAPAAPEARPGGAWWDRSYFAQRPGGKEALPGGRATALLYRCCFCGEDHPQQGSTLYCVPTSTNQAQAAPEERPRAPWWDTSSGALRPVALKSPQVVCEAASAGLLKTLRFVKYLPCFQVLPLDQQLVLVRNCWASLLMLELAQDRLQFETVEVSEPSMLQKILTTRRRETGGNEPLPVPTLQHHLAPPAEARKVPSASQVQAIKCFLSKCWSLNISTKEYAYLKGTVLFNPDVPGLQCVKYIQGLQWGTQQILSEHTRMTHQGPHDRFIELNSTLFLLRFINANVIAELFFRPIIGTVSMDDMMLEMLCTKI
SF1 mutant ctr: counter-screen for DAX1 inhibitors: nonselective inhibitors with SF-1 AF2 mutant. shares compounds with DAX1 inh-2. HEK293 StAR-luciferase, luminescence. inhibition, % at 6.8 µM. actives 78% (n = 2,400);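 active = inhibition above the mean of all tested compounds plus 3 SD, cut at about 3% in these data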;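 also: 0% = DAX-1 transfected cells with DMSO and 100% = cells without DAX-1 with DMSO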
An asterisk follows results filed as active. This is a sample that favours compounds with a hit; in the whole collection about 4.8% have one here.

What do the screens show for `C/C=C/c1ccccc1OCCCN1CCC(C(O)(c2ccccc2)c2ccccc2)CC1`?
hgDAF-12 ag: -1; hcDAF12 agonist: 0; SMARCA2 act: -7; ssDAF-12 act: -1; DAX1 inh-2: 0

How did Cc1c(C(=O)OCC(C)C)[nH]c2c1C(=O)CC(c1ccco1)C2 (stereo not drawn) do in these assays?
DAX1 inh-1: -2; hgDAF-12 ag: -5; hcDAF12 agonist: -2; SMARCA2 act: -3; ssDAF-12 act: -1; DAX1 inh-2: 6.3*; DAX1 inh confirm: 9.0*; SF1 mutant ctr: -8

Results for CC(c1ccccn1)N(C)C(=O)c1ccc2nc(Cc3ccccc3F)oc2c1 (stereo not drawn) ?
DAX1 inh-1: 2; hgDAF-12 ag: 8; hcDAF12 agonist: 3; SMARCA2 act: 7; ssDAF-12 act: -1; DAX1 inh-2: 4.8*; DAX1 inh confirm: 5.3*; SF1 mutant ctr: 4.4*

What do the screens show for `Cc1cnc(-c2nc3ccccc3n2C(C(=O)NC(C)(C)C)c2ccccc2)cn1` (stereo not drawn)?
hgDAF-12 ag: -3; hcDAF12 agonist: 0; SMARCA2 act: -3; ssDAF-12 act: -1; DAX1 inh-2: 1

How did CC(C)C[C@H](NC(=O)c1ccccn1)C(=O)N1CCC[C@H]1C(=O)NCc1ccccc1 do in these assays?
hgDAF-12 ag: 0; hcDAF12 agonist: -1; SMARCA2 act: 4; ssDAF-12 act: -1; DAX1 inh-2: 0

Results for COc1cc(COCC(O)CN2CCN(CCN3C(=O)c4cccc5cccc(c45)C3=O)CC2)cc(OC)c1OC (stereo not drawn) ?
DAX1 inh-1: -1; hgDAF-12 ag: 0; hcDAF12 agonist: -4; SMARCA2 act: 1; ssDAF-12 act: -1; DAX1 inh-2: 0

How did COc1ccc(NC(=O)c2ccccc2NC(=O)C2CC=CCC2C(=O)O)cc1 (stereo not drawn) do in these assays?
DAX1 inh-1: 2; hgDAF-12 ag: 12*; hcDAF12 agonist: 3; SMARCA2 act: 2; ssDAF-12 act: 0; DAX1 inh-2: 5.6*; DAX1 inh confirm: 4.0*; SF1 mutant ctr: 3.4*

How did COc1cc(NC(=O)CCCN2C(=O)NC(C)(C)C2=O)cc(OC)c1 do in these assays?
DAX1 inh-1: 1; hgDAF-12 ag: -3; hcDAF12 agonist: 0; SMARCA2 act: 0; ssDAF-12 act: -1; DAX1 inh-2: 4.8*; DAX1 inh confirm: 2; SF1 mutant ctr: 0

What do the screens show for `COc1ccc2oc(C(=O)Nc3ccc(C)cn3)c(C)c2c1`?
DAX1 inh-1: 3; hgDAF-12 ag: 11*; hcDAF12 agonist: 4; SMARCA2 act: 3; ssDAF-12 act: 0; DAX1 inh-2: 5.0*; DAX1 inh confirm: 10*; SF1 mutant ctr: 6.6*

How did COC(=O)CCCNC(=O)c1ccc(OC2CCN(CCc3ccccc3)CC2)cc1 do in these assays?
DAX1 inh-1: 0; hgDAF-12 ag: -3; hcDAF12 agonist: 0; SMARCA2 act: -4; ssDAF-12 act: 0; DAX1 inh-2: 0

How did CN1C2=N[C@H](c3ccc(Br)cc3)CC(=O)N2/C(=C\c2ccccc2)[C@@H]1c1ccccc1 do in these assays?
hgDAF-12 ag: 0; hcDAF12 agonist: -2; ssDAF-12 act: -2

Results for O=C(/C=C/c1ccc(O)cc1)c1ccccc1 ?
DAX1 inh-1: 3; hgDAF-12 ag: 9; hcDAF12 agonist: 1; SMARCA2 act: 6; ssDAF-12 act: -1; DAX1 inh-2: 1

How did O=C(Nc1nnc(-c2ccccc2)s1)c1ccccc1F do in these assays?
DAX1 inh-1: 3; hgDAF-12 ag: 11*; hcDAF12 agonist: 3; SMARCA2 act: 1; ssDAF-12 act: 0; DAX1 inh-2: 5.5*; DAX1 inh confirm: 7.7*; SF1 mutant ctr: 5.2*

What do the screens show for `Cc1ccnc(NC(=O)CNC(=O)c2ccccc2Br)c1`?
DAX1 inh-1: 1; hgDAF-12 ag: 7; hcDAF12 agonist: 2; SMARCA2 act: 1; ssDAF-12 act: 0; DAX1 inh-2: 5.0*; DAX1 inh confirm: 7.0*; SF1 mutant ctr: 3.7*

Results for CCc1nc2ccc(C(=O)Nc3ccc(OC)c(OC)c3)cn2c1N(CCC(C)C)CCN(C)C ?
hgDAF-12 ag: 2; hcDAF12 agonist: -1; SMARCA2 act: -5; ssDAF-12 act: -1; DAX1 inh-2: 0

How did CC(C)(C)OC(=O)N1CCC(C(=O)Nc2ccc3c(c2)CCC3)CC1 do in these assays?
DAX1 inh-1: 1; hgDAF-12 ag: 12*; hcDAF12 agonist: 2; SMARCA2 act: 4; ssDAF-12 act: 0; DAX1 inh-2: 4.7*; DAX1 inh confirm: 4.7*; SF1 mutant ctr: 3

How did O=C(NCCC1=CCCCC1)c1ccc(F)c(S(=O)(=O)N2CCOCC2)c1 do in these assays?
DAX1 inh-1: -1; hgDAF-12 ag: 1; hcDAF12 agonist: 0; SMARCA2 act: 2; ssDAF-12 act: 0; DAX1 inh-2: 0

Results for O=C(c1ccc(C#Cc2ccccc2)cc1)N1CCC(O)CC1 ?
hgDAF-12 ag: 11*; hcDAF12 agonist: 4; SMARCA2 act: 1; ssDAF-12 act: 0; DAX1 inh-2: 4.9*; DAX1 inh confirm: 7.2*; SF1 mutant ctr: 4.1*

What do the screens show for `Cc1cscc1-c1ccc(C(=O)Nc2c(C)cccc2C)o1`?
hgDAF-12 ag: -4; hcDAF12 agonist: -3; SMARCA2 act: -4; ssDAF-12 act: -1; DAX1 inh-2: 4.5*; DAX1 inh confirm: -1; SF1 mutant ctr: 0

How did CCOC(=O)c1c(C)[nH]c(C(=O)OCc2ccccc2)c1C do in these assays?
DAX1 inh-1: 1; hgDAF-12 ag: 12*; hcDAF12 agonist: 4; SMARCA2 act: 3; ssDAF-12 act: 1.9*; DAX1 inh-2: 15*; DAX1 inh confirm: 12*; SF1 mutant ctr: 5.5*

How did COc1ccc(OCc2nc3ccccc3[nH]2)cc1 do in these assays?
DAX1 inh-1: 2; hgDAF-12 ag: 10; hcDAF12 agonist: 2; SMARCA2 act: 4; ssDAF-12 act: 0; DAX1 inh-2: 5.7*; DAX1 inh confirm: 13*; SF1 mutant ctr: 8.4*

Results for NC(=O)c1c[nH]c2ccccc12 ?
DAX1 inh-1: 1; hgDAF-12 ag: -1; hcDAF12 agonist: 4; SMARCA2 act: 2; ssDAF-12 act: -1; DAX1 inh-2: 0

How did O=C(CSc1nnc(NC(=O)c2ccccc2F)s1)NCc1ccc(F)cc1 do in these assays?
DAX1 inh-1: 2; hgDAF-12 ag: 7; hcDAF12 agonist: 4; SMARCA2 act: 2; ssDAF-12 act: 0; DAX1 inh-2: 6.8*; DAX1 inh confirm: 9.2*; SF1 mutant ctr: 3.7*

High-throughput results as filed in PubChem BioAssay.
